# According to PubChem BioAssay:
# Activity calls are given as the source filed them. Unless noted, how the calls were made is not given here.
# What was measured:
# [1] = system: Wnt5a (protein binding on small-molecule microarray); assay: small molecules binding Wnt5a protein – biophysical, small-molecule microarray, 635/667 nm fluorescence, primary screen (AID 1142); details: 635 nm fluorescence, higher = more signal;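 further: fluorescence read at 667 nm with signal to noise per printed feature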
# [2] = ATP-based viability of Huh7 replicon cells – cell-based, CellTiter-Glo luminescence, basal, 48 h, cytotoxicity control for HCV replication inhibitor project, primary screen (AID 1143); details: higher = more signal, called active from +8 up or from −8 down;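 further: Huh7 hepatoma cells carrying a hepatitis C replication reporter with no stimulus; test concentration not given here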
# [3] = Pseudomonas biofilm growth suppression – PAO1 strain, BacTiter-Glo luminescence, LB-PBS, primary screen (AID 1144); details: P. aeruginosa PAO1 biofilm, 12 h, higher = more signal
# [4] = basal CRE-LacZ reporter activity in PC12 – cell-based, unstimulated, primary screen (AID 1145); details: no forskolin, luminescence, 4.5 h, higher = more signal, called active from +8 up or from −8 down
# [5] = forskolin-driven CRE-LacZ activity in PC12 – cell-based, CRE-LacZ reporter, forskolin-stimulated, primary screen (AID 1146); details: luminescence, 4.5 h, higher = more signal, called active from +8 up or from −8 down;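 further: PC12 cells with 6xCRE LacZ reporter stimulated by forskolin 10 µM; beta-galactosidase reporter signal reflecting CREB driven transcription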
# [6] = target: Streptavidin (Streptomyces avidinii) (UniProt P22629); assay: compounds binding control protein streptavidin – biophysical, small-molecule microarray, 635/667 nm fluorescence, artefact control for SMM compound annotation, primary screen (AID 1147); details: higher = more signal;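 further: signal reflects streptavidin binding to arrayed compounds as a control protein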
# Chain of Streptavidin (Streptomyces avidinii) (P22629 whole entry, looked up): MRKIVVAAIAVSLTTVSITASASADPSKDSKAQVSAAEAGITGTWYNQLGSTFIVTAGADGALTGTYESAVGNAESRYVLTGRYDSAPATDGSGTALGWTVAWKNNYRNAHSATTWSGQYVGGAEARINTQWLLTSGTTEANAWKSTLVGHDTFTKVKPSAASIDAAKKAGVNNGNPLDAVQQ
# [7] = probe aInhba binding on compound microarray – biochemical, small-molecule microarray, 635/667 nm fluorescence, primary screen (AID 1148); details: higher = more signal;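 further: score merges 667nm spot fluorescence with signal-to-noise for antibody binding to printed compounds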
# Torsin-1A (Homo sapiens) [8] = target: Torsin-1A (Homo sapiens) (UniProt O14656); assay: TOR1A wild-type binding on microarray – cell lysate, small-molecule microarray, lysate, 635/667 nm, primary screen (AID 1149); details: COS7 hTOR1A-WT lysate, 635 nm fluorescence, higher = more signal
# Chain of Torsin-1A (Homo sapiens) (O14656 whole entry, looked up): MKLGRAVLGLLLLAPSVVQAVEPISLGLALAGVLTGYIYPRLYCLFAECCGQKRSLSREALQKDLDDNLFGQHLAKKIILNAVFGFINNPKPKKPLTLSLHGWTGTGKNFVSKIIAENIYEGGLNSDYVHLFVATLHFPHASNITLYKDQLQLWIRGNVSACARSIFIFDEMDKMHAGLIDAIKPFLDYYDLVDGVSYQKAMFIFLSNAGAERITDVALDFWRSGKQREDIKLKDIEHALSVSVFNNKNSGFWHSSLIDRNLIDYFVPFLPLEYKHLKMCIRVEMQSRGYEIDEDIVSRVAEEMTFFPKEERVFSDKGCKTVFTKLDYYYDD
# Torsin-1A (Homo sapiens) [9] = target: Torsin-1A (Homo sapiens) (UniProt O14656); assay: torsin A mutant lysate binding on microarrays – cell lysate, small-molecule microarray, COS7 lysate, 635/667 nm fluorescence, primary screen (AID 1150); details: COS7 hTOR1A mutant lysate, 635 nm fluorescence, higher = more signal;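 further: score pools 667 nm emission and signal to noise measuring lysate protein binding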
# [10] = system: Sonic hedgehog protein (Shh); assay: Sonic hedgehog microarray binding compounds – biochemical, small-molecule microarray, 635/667 nm fluorescence, primary screen (AID 1151); details: 635 nm fluorescence, higher = more signal;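 further: Shh protein binding to compounds spotted on small-molecule microarray slides; score combines spot fluorescence intensity with signal-to-noise across triplicate slides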
SMILES,composite z-score [1],z-score [2],z-score [3],z-score [4],z-score [5],composite z-score [6],composite z-score [7],composite z-score (Torsin-1A (Homo sapiens) [8]),composite z-score (Torsin-1A (Homo sapiens) [9]),composite z-score [10]
CN1C(=O)C2C=CC(C(O)c3cccn3C)N(Nc3ccc([N+](=O)[O-])cc3[N+](=O)[O-])C2C1=O (stereo not given),0.28,0.515 (inactive),-0.255 (inactive),1.4 (inactive),1.36 (inactive),0.724,0.188,0.799,0.437,-0.0299
CCOC(=O)C[C@H]1[C@H](OC(=O)Cc2ccc3c(c2)OCO3)[C@@H](NC(=O)c2ccc3ccccc3n2)c2cc(OCCCO)ccc2N1C(=O)c1ccc2ccccc2n1,0.593,-1.23 (inactive),-1.4 (inactive),6.51 (inactive),-1.03 (inactive),0.363,-0.128,0.451,0.339,0.301
CC(C)N1C(=O)C[C@@](C(=O)O)(c2ccc([N+](=O)[O-])cc2)[C@H]1c1ccc(CO)cc1,-0.0691,0.034 (inactive),1.17 (inactive),0.441 (inactive),-0.303 (inactive),-0.923,-0.0288,-0.254,-0.0237,-0.878
C=CC[C@@]1(C(=O)NCCCOC)N=C(c2ccc(OCCCO)cc2)O[C@@H]1c1ccccc1,0.452,-1.92 (inactive),0.305 (inactive),1.51 (inactive),-0.68 (inactive),0.428,0.771,0.478,1.3,-0.499
[N-]=[N+]=NCc1ccccc1[C@@H]1OC(c2ccc(OCCCO)cc2)=N[C@]1(CCS(=O)(=O)c1ccccc1)C(=O)O,0.132,0.0514 (inactive),-0.127 (inactive),1.06 (inactive),-0.0084 (inactive),0.659,-0.0589,0.134,1.09,-1.42
CC(=O)NCCCC[C@@H]1NC(=O)[C@@H]2C[C@H](C(=O)NCCCCCN)[C@H](c3cccc(OCCO)c3)N2C1=O,0.698,-0.804 (inactive),-1.02 (inactive),-1.34 (inactive),-0.892 (inactive),1.37,-0.19,0.738,-0.0879,1.66
CCCN1C(=O)[C@]2(Cc3ccccc31)N=C(c1ccc(OCCCO)cc1)O[C@@H]2c1ccccc1,0.489,-5.07 (inactive),-2.3 (inactive),0.344 (inactive),-0.647 (inactive),0.899,-0.0087,0.738,0.423,1.12
C=CC[C@@H](OC(=O)Nc1ccc(SC)cc1)c1ccc(O)c(F)c1,0.175,-0.77 (inactive),-1.57 (inactive),9.49 (active),3.13 (inactive),-0.192,-0.0468,0.26,0.163,1.87
CCCCC(CC)C(O)C1C=CC2C(=O)N(c3ccccc3)C(=O)C2N1Nc1ccccc1F (stereo not given),0.507,-2.32 (inactive),-0.786 (inactive),-0.433 (inactive),-0.208 (inactive),0.0844,-0.128,0.136,0.663,-0.045
Cc1ccc(N2C(=O)c3ccccc3[C@@H](C(=O)NCCCN(C)C)[C@@H]2c2ccc(CO)cc2)nc1,-0.198,0.492 (inactive),0.252 (inactive),0.208 (inactive),-1.35 (inactive),0.0893,-0.477,0.276,0.011,0.0381
COCCOC(=O)N1C(=O)[C@@]2(c3cc(C#CCCO)ccc31)[C@H](c1ccc(OCCO)cc1)N1[C@H](c3ccccc3)[C@H](c3ccccc3)OC(=O)[C@H]1[C@@H]2C(=O)Nc1nc2ccccc2s1,0.508,-0.218 (inactive),0.56 (inactive),-0.618 (inactive),-0.267 (inactive),1.13,0.358,0.266,0.0474,1.97
[N-]=[N+]=Nc1ccccc1[C@@H]1OC(c2ccc(OCCCO)cc2)=N[C@]1(Cc1ccccc1)C(=O)O,0.343,-0.626 (inactive),0.693 (inactive),1.05 (inactive),-1.43 (inactive),0.723,0.207,0.0692,0.285,-0.0767
CS(=O)(=O)CCOC(=O)C1=CC(CCCO)=CC(c2ccc(CN3CCCC3)cc2)N(Cc2sc3ccccc3c2Cl)C=C1C(=O)OCCS(C)(=O)=O (stereo not given),0.689,-1.29 (inactive),1.13 (inactive),2.08 (inactive),0.274 (inactive),2.48,0.794,1.4,2.18,1.18
C=CC[C@]1(C(=O)N2CCOCC2)COC(c2ccc(OCCCO)cc2)=N1,0.0993,-2.76 (inactive),-0.974 (inactive),2.01 (inactive),-0.778 (inactive),1.76,0.166,1.74,2.16,0.935
CCOC(=O)C[C@H]1[C@H](OC(=O)c2cc3ccccc3oc2=O)[C@@H](NC(=O)CC(C)C)c2cc(OCCCO)ccc2N1C(=O)c1ccc2ccccc2n1,-0.0457,0.152 (inactive),0.152 (inactive),4.46 (inactive),0.446 (inactive),0.138,-0.128,-0.0914,0.234,1.41
COCCOC(=O)N1C(=O)[C@@]2(c3cc(C#CC4=CCCCC4)ccc31)[C@H](c1ccccc1OCCO)N1[C@H](c3ccccc3)[C@H](c3ccccc3)OC(=O)[C@H]1[C@@H]2C(=O)NC[C@H](O)c1ccccc1,0.6,-4.97 (inactive),0.819 (inactive),-0.329 (inactive),0.083 (inactive),0.423,-0.0428,0.281,0.501,2.13
CCCCC(CC)C(O)C1C=CC2C(=O)N(C)C(=O)C2N1Nc1ccccc1 (stereo not given),0.122,0.136 (inactive),-0.152 (inactive),-0.14 (inactive),0.184 (inactive),0.454,0.017,-0.111,0.254,-0.76
CCCCCN1CC=CC23O[C@@H]4C=CCCOC(=O)C4[C@H]2C(=O)N(CCCCCCO)[C@@H]3C1=O (stereo not given in full),-0.296,-0.181 (inactive),-0.00872 (inactive),-1.03 (inactive),-0.215 (inactive),-0.943,-0.263,1.13,2.1,0.0725
CC(C)NC(=O)[C@@]1(C)c2ccccc2C(=O)N(Cc2ccc(OC(F)(F)F)cc2)[C@H]1c1ccc(CO)cc1,-0.766,-1.98 (inactive),-0.539 (inactive),-0.411 (inactive),-1.48 (inactive),-0.933,-0.183,-2.23,0.492,-0.354
O=C(NCCN1CCOCC1)[C@@H]1c2ccccc2C(=O)N(C2Cc3ccccc3C2)[C@H]1c1ccc(CO)cc1,-0.136,-1.59 (inactive),-0.264 (inactive),0.118 (inactive),-1.42 (inactive),-0.456,-0.0509,1.3,0.966,0.105
CC(C)C[C@@H]1NC(=O)[C@@H]2C[C@H](C(=O)NCCCCCCN)[C@H](c3cccc(OCCO)c3)N2C1=O,0.0254,-0.214 (inactive),-1.74 (inactive),-0.675 (inactive),0.348 (inactive),0.919,0.747,0.255,1.73,2
C#Cc1cc2ccccc2oc1=O,-0.365,-0.692 (inactive),0.534 (inactive),0.136 (inactive),6.19 (inactive),-1.47,-0.149,0.173,-0.539,-1.45
COCCCNC(=O)[C@@]1(CCC(=O)OC(C)(C)C)N=C(c2ccc(OCCCO)cc2)O[C@H]1c1ccccc1N=[N+]=[N-],0.573,-0.61 (inactive),0.199 (inactive),0.456 (inactive),-1.71 (inactive),2.07,0.545,0.786,1.04,-0.341
CCOC(=O)C[C@H]1[C@H](OC(=O)c2cc3ccccc3oc2=O)[C@@H](NC(=O)c2ccc3ccccc3n2)c2cc(OCCCO)ccc2N1C(=O)Cc1ccc(OC)cc1,0.155,-0.593 (inactive),-1.05 (inactive),-1.23 (inactive),-0.74 (inactive),0.386,-0.0136,-0.262,-0.0557,1.56
CCOC(=O)[C@@H]1CCCCN1C(=O)C(=O)OC,0.214,0.474 (inactive),0.594 (inactive),0.362 (inactive),1.56 (inactive),-0.0957,0.0118,0.188,-0.144,0.901
C=CCN1Cc2ccccc2[C@@H]2OC(c3ccc(OCCCO)cc3)=N[C@]2(CC=C)C1=O,0.518,-2.51 (inactive),0.0166 (inactive),0.236 (inactive),-0.377 (inactive),0.579,0.462,0.918,0.966,1.81
CCOC(=O)C1=C[C@@H](C(C)(C)C)N(S(=O)(=O)c2ccc(C)cc2)[C@H]1c1cccc2ccccc12,-0.219,-4.9 (inactive),0.873 (inactive),1.14 (inactive),0.705 (inactive),0.823,0.0421,-0.331,0.406,-0.165
COC(=O)C(CC#Cc1ccc2c(c1)[C@]1(C(=O)N2)[C@H](c2ccc(O)cc2)N2[C@H](c3ccccc3)[C@H](c3ccccc3)OC(=O)[C@H]2[C@@H]1C(=O)NC[C@H](O)c1ccccc1)C(=O)OC,0.0209,-0.075 (inactive),0.221 (inactive),-0.0566 (inactive),-0.0638 (inactive),0.379,0.0769,-0.207,0.276,1.68
